# Test results as given in ChEMBL document CHEMBL3988442, “University of Dundee, Small-Polar-MMV Screening Library” (2021).
# Target: AMP-activated protein kinase, AMPK (Homo sapiens) (UniProt P54646+O43741+P54619+Q9UGJ0+Q9Y478+Q13131+Q9UGI9)
# Assay: AMP-dependent Kinase enzyme assay. An in vitro enzyme assay that detects ADP turnover that is directly proportional to AMPK activity. This uses naive AMPK that is activated during the assay with MK-8722
# Type: functional
# Parameters: scale not given: direction of the effect not stated beside the values
# Conditions: 30 µM
row,Structure (SMILES),Percent Effect
1,Cc1cc(C(=O)N2CC[C@H](N3CCN(C)CC3)[C@H](CCCO)C2)n(C)n1,10.5%
2,Cc1ccccc1S(=O)(=O)N[C@@H]1CC[C@@H](N2CCNC(=O)C2)[C@@H]1O,5.3%
3,CCNC(=O)c1ccc(NC(=O)N(C)Cc2cccn2C)c(C)c1,12.2%
4,COc1ccsc1C(=O)NC1CCN(c2ccc(C#N)cc2)CC1,13.5%
5,C[C@@H]1CN(Cc2cn(C)nc2-c2ccccc2F)C[C@H](C)O1,19.5%
6,CN1CSC[C@H]1C(=O)N1CCC(Cc2ccccc2F)CC1,0.306%
7,c1cncc(CNCCc2cccs2)c1,-7.73%
8,Cc1ccc(-c2nc(C(=O)N(C)CC(=O)N3CCCC3)cs2)c(C)c1,1.55%
9,c1ccc(CCN2CCCC2c2cccc(Nc3nccs3)n2)cc1 (stereo not given),3.49%
10,CCC1c2ccccc2CCN1CCCS(C)(=O)=O (stereo not given),-1.94%
11,O=C(NCCC1CN(C2CCCC2)CCO1)c1c[nH]c(=O)[nH]c1=O (stereo not given),5.79%
12,CC(C)Cn1ncc(C(=O)O)c1C1CC1,5.05%
13,CC(C)n1cnnc1CN(C)C(=O)c1cc(COc2ccccc2)[nH]n1,0%
14,O=C(NCc1nnc2n1CCC2)c1cn(-c2ccccc2Br)nn1,12%
15,CC(NCC(=O)N1CCc2sccc2C1)c1ccccc1F (stereo not given),10.8%
16,O=S(=O)(c1cn[nH]c1)N1CCC(O)(CN2CCC(F)(F)CC2)C1 (stereo not given),9.16%
17,Cc1ccc(S(=O)(=O)Cc2nnc(C)n2C)cc1,6.55%
18,COc1ccc2c(c1)OCC(C(=O)NCc1ncc3c(n1)CCC3)C2 (stereo not given),-0.599%
19,O=C(NCc1cccnc1N1CCCCC1)c1ccc2c(c1)OCO2,-2.38%
20,CCc1ccccc1OCCN(C)C(=O)CCN1CCCO1,-7.88%
